# Laboratory results: PubChem BioAssay AID933 (National Center for Advancing Translational Sciences (NCATS), 2007)
# Results filed as inconclusive are left out. Values without a mark were called inactive. The call rests on the fitted dose curve; in most records, active means well fitted activation curve with a large enough effect in the signal ratio, with a control signal flat; inconclusive means small, poorly fitted or top-dose-only effect, or a change in a side signal; inactive means flat fitted curve, though single readings scatter; the % refers to the signal ratio.
# Molecular target: Thyrotropin receptor (Homo sapiens) (UniProt P16473)
# Assay: Secondary Concentration-Response Assay for Agonists of the Thyroid Stimulating Hormone Receptor: HTRF Activity Detection;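 further: HEK 293 cells stably expressing human TSHR with RO 20-1724 phosphodiesterase inhibitor; % of control where 0% means no effect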
# Conditions: HEK293-TSHR cells, cAMP HTRF ratio, 30 min; series mostly up to 91.7 µM; activation: at the top concentration
# Text: NIH Chemical Genomics Center [NCGC]
# NIH Molecular Libraries Screening Centers Network [MLSCN]
# PI Name: Dr. Marvin Gershengorn, NIH
# Confirmation of Thyroid Stimulating Hormone Receptor Agonists
# TSH is an alpha/beta heterodimeric glycoprotein hormone secreted from the anterior pituitary gland which belongs to the glycoprotein hormone family. The actions of TSH are mediated by a seven-transmembrane receptor, which upon TSH binding couples preferentially to the G-alpha (s) protein (Gs), resulting in activation of adenylate cyclase and increase in cyclic adenosine 3', 5' monophosphate (cAMP). The TSH receptor (THSR) is mainly expressed in thyroid follicular cells and regulates their growth and function. Recombinant TSH is used to activate TSHR in patients with thyroid cancer receiving thyroid hormone suppression therapy and to screen for residual tumor after surgery, but it is expensive and must be administered intramuscularly. An orally active small molecule TSHR agonist would serve as an invaluable research tool for studying TSHR pharmacology and physiology, and would have multiple advantages in therapeutic settings. However, no selective small molecule agonist of the TSH receptor exists, and no small molecule screen for TSHR agonists has ever been reported.
# A confirmatory assay of putative TSHR agonists was conducted on a different TSHR transfected HEK 293 cell line, using an orthogonal detection technology to measure cAMP stimulation: antibody-based Homogeneous Time Resolved Fluorescence (HTRF).
# NCGC Assay Protocol Summary:
# Homogeneous Time Resolved Fluorescence (HTRF) cAMP Assay. HEK 293 cells stably transfected with a vector containing the TSHR and maintained under hygromycin selection were obtained from the laboratory of Dr. Marvin Gershengorn. […] Plates were measured using the Envision plate reader (PerkinElmer, Boston, MA) with excitation at 330 nm and emissions of 615 nm and 660 nm.
# Keywords: Thyroid-stimulating hormone TSH, TSHR, TSHR agonist, quantitative high throughput screening, qHTS, HTS, probe identification, CNG, cAMP, cyclic nucleotide gated ion channel PubChem
# Sequence of Thyrotropin receptor (Homo sapiens) (P16473 whole entry, looked up): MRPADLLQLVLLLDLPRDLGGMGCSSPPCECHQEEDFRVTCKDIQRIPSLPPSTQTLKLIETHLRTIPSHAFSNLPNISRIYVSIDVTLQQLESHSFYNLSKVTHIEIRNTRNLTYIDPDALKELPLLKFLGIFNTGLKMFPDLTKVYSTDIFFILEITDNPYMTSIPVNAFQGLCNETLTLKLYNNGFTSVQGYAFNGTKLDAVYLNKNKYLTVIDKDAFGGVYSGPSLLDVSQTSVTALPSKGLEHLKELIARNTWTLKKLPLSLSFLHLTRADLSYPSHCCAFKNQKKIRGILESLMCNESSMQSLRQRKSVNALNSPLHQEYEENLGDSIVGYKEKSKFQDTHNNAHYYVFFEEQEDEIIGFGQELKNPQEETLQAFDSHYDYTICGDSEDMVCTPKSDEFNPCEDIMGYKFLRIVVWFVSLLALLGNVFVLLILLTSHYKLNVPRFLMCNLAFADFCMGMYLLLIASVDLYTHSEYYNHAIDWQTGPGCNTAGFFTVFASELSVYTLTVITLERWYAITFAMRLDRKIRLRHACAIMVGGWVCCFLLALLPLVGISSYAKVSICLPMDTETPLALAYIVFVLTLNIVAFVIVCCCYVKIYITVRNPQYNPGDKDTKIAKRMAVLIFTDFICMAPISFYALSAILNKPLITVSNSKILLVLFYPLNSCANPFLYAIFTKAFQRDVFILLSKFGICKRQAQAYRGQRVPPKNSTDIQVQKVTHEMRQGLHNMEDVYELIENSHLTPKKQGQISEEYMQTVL
row,SMILES,activation
1,O=c1[nH]c(=O)n(Cc2ccco2)c(O)c1C=NC1CC1,-0.432% [at 0.00035 µM]
2,C=CCN1C(=O)C2(C(C(=O)OC)=C(N)Oc3c2c(=O)oc2ccccc32)c2ccccc21 (stereo not drawn),9.85%
3,CCOC(=O)C1=C(N)Oc2c(c(=O)oc3ccccc23)C12C(=O)N(C)c1ccccc12 (stereo not drawn),3%
